Screening results as filed in PubChem.
Shown are actives, neighbours in structure and some others; about 2.5% of the full set was active somewhere.
aSyn yeast inh – rescues yeast growth from alpha-synuclein toxicity. Yeast expressing alpha-synuclein, growth rescue, BacTiter-Glo, 24 h. Potency, µM (top dose mostly 46.1 µM), hits mostly activators. 370,000 compounds, 0.14% hits; further: nearly all actives have a fitted effect of over 65% in size
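Rescue of yeast growth: cells expressing toxic alpha-synuclein, induced in galactose at OD600 0.02, incubated with compound 24 h at 30 C. ATP luminescence quantified growth; inhibitors of toxicity appear as activators.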
TDP-43 yeast inh – TDP-43 toxicity inhibition in yeast. AID 652104. Potency, µM (series often up to 46.1 µM), usual class: activators. TDP-43 expressing yeast growth rescue, BacTiter-Glo, 24 h. 410,000 compounds, 1.8% hits; further: nearly all actives have a fitted effect of over 50% in size
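In this qHTS, compounds that restore growth of yeast expressing TDP-43 appear as activators. Cells (OD600=0.02, galactose medium, raffinose-pregrown) are incubated with compound 24 hr at 30 deg C and growth is quantified by BacTiter-Glo.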
CCT modulator – modulators of cytosolic chaperonin (CCT/TRiC) activity; purified chaperonin ATPase assay, HTRF ADP detection, 30 min; activity change, % (test concentration not listed), hits read low; 360,000 compounds, 0.3% hits; AID 651819; in the data active means activity change below about -30%
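ATPase activity: ADP formed was measured by HTRF Transcreener (665/615 nm ratio) after 30 min at 37 deg C with 10 uM ATP. Compounds screened at one 76 uM concentration against 40 or 20 nM TRiC in Tris pH 7.4/KCl/MgCl2/DTT buffer.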
Akt phos inh – blocks phosphorylation of Akt; AID 651550; 360,000 compounds, 0.32% hits; activity change, % for hits at 50 µM; Neuro2A IGF-stimulated pAkt S473 HTRF, 20 min; stronger effect = lower value; in the data active means activity change below about -80%; inconclusive means mostly about -51% to -80%
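Single-point screen (50 µM final compound) in Neuro2A cells stimulated 20 min with 6 nM IGF at 37 deg C. After lysis, Ser473-phosphorylated Akt read by HTRF (ex 330 nm, em 615/665 nm) as the 665/615 ratio.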
Anesthetic bind – candidate novel general anesthetic via apoferritin binding; P02791; apoferritin/1-aminoanthracene competitive binding, fluorescence; Potency, µM (top dose mostly 77.5 µM), most hits filed as inhibitors; 350,000 compounds, 0.074% hits; AID 485281; further: nearly all actives have a fitted effect of over 20% in size
Target sequence (P02791 2-175 limits assumed): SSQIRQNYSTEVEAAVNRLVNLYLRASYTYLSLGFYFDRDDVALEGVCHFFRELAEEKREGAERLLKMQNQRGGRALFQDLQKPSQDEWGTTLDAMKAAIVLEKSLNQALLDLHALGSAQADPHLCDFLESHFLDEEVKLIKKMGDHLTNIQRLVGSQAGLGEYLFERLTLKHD
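Apoferritin-based anesthetic binding model; compound displacement of fluorescent 1-AMA measured as endpoint fluorescence after 10 minutes at room temperature, scaled to free-ligand and complex controls.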
Mito fusion act – blocks mitochondrial division or promotes mitochondrial fusion. AID 485298. Potency, µM (top dose mostly 46.1 µM), actives largely listed as activators. 320,000 compounds, 0.23% hits. S. cerevisiae fusion-defective mutant growth rescue, CellTiterGlo 48 h; further: nearly all actives have a fitted effect of over 45% in size
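S. cerevisiae fusion-defective temperature-sensitive mutants (e.g. fzo1-1, mgm1-5) grown 48 h at 37C in YPEG (ethanol/glycerol non-fermentable) medium with 23 nl compound per well; growth rescue read as CellTiterGlo luminescence.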
Each line names hits and unclear results; the compound was inactive in the other large screens. Unless noted, the call rests on the fitted dose curve; in most records, active means well fitted curve in the direction sought with a large enough effect; inconclusive means small, poorly fitted or top-dose-only effect, or another doubt; inactive means no such curve, though single readings can be large; an effect the other way counts as inactive or inconclusive.

CCOC(=O)c1[nH]c(C)c(C(=O)OCC(=O)NC2CCS(=O)(=O)C2)c1C (centres undefined)	none
Cc1c(O)c2c(c(C(=O)/C=C/c3ccccc3)c1O)OC(C)(C)C=C2	none (no result: TDP-43 yeast inh, CCT modulator, Akt phos inh, Anesthetic bind, Mito fusion act)
Cc1cc(Nc2cccc(C(=O)O)c2)n2nc(C)nc2n1	none (no result: aSyn yeast inh, CCT modulator, Akt phos inh, Mito fusion act)
C[C@@H]1CN([C@@H](C)CO)C(=O)c2cc(NC(=O)c3ccncc3)ccc2O[C@@H](C)CCCCO[C@@H]1CN(C)C(=O)Cc1ccccc1	none (no result: Anesthetic bind, Mito fusion act)
Oc1ccc(N=Cc2ccc(OCc3ccccc3)cc2)cc1	TDP-43 yeast inh 25µM, Anesthetic bind inconclusive
COc1ccc(-c2cc3nc(C)n(N)c(=O)c3s2)cc1	none
CCOC(=O)c1c(C)[nH]c(C(=O)OCC(=O)NC2CCS(=O)(=O)C2)c1C (centres undefined)	Akt phos inh -112%
Cc1cccc(C)c1NS(=O)(=O)c1ccc(-c2cnc(C3CC3)o2)cc1	aSyn yeast inh inconclusive, TDP-43 yeast inh 25µM (no result: Akt phos inh)
O=C(CSc1c2c(nc3cc(Cl)ccc13)CCCC2)N1CCN(c2ccccc2)CC1	TDP-43 yeast inh 20µM, Anesthetic bind inconclusive (no result: aSyn yeast inh, CCT modulator, Akt phos inh, Mito fusion act)
Fc1ccc(-c2csc(-c3ccncc3)n2)cc1	TDP-43 yeast inh 13µM
Cc1ccc(S(=O)(=O)N2CCN(c3nc(-c4cccs4)nc4cccnc34)CC2)cc1	none (no result: TDP-43 yeast inh, CCT modulator, Akt phos inh, Anesthetic bind, Mito fusion act)
O=C(/C=C/c1ccc(Cl)cc1)N1CCN(c2c(Cl)cccc2[N+](=O)[O-])CC1	TDP-43 yeast inh 11µM, Mito fusion act inconclusive
O=C(c1ccc(Cl)cc1)c1ccc(CN2C(=O)c3ccccc3C2=O)o1	TDP-43 yeast inh 14µM, Anesthetic bind inconclusive
Cc1c(C(=O)Nc2ccc(F)c(C(F)(F)F)c2)sc2nc(-c3ccccc3)cn12	none (no result: aSyn yeast inh, CCT modulator, Akt phos inh, Mito fusion act)
Cc1cc2c(=Cc3ccc(N(C)C)cc3)c3ccccc3n2[n+]1C	CCT modulator -45 (no result: Anesthetic bind, Mito fusion act)
Cc1csc(NC(=O)CSc2ccc([N+](=O)[O-])cn2)n1	TDP-43 yeast inh 12.6µM
COc1ccc(NC(=O)CSc2c3c(nc4cc(Cl)ccc24)CCCC3)cc1OC	none
Nc1cccc2c(=O)[nH]ccc12	none (no result: aSyn yeast inh, TDP-43 yeast inh, CCT modulator, Akt phos inh, Mito fusion act)
CN(CC(=O)Nc1cccc(F)c1)C(=O)c1ccc(-c2ccc(Cl)cc2)o1	TDP-43 yeast inh 22µM, Anesthetic bind inconclusive
COc1ccc(OC)c2sc(NNC(=O)C3COc4ccccc4O3)nc12 (centres undefined)	TDP-43 yeast inh 6.3µM
O=S(=O)(c1cccc(Br)c1)N1CCN(c2ncnc3scc(-c4ccccc4)c23)CC1	none (no result: Anesthetic bind, Mito fusion act)
O=C(Cc1cccs1)NCc1cccnc1	Akt phos inh -93%
COc1ccc(OC)c(-c2csc(NC(=O)Cc3ccccc3OC)n2)c1	TDP-43 yeast inh 10µM
COc1ccc2c(c1)-c1ccccc1S(=O)(=O)N(C)C2	TDP-43 yeast inh inconclusive (no result: Anesthetic bind, Mito fusion act)
CCCCNC(=O)C(=O)N/N=C/c1ccc(OCc2ccccc2)cc1	none
CC(C)Oc1ccc(C(=O)N2CCC(c3nc4ccccc4o3)CC2)cc1	none (no result: aSyn yeast inh, CCT modulator, Akt phos inh, Mito fusion act)
Cc1cc(=O)[nH]c(-n2nc(C)c(Oc3ccccc3O)c2C)n1	Akt phos inh -110%
COCCn1c(=S)[nH]c2cc(C(=O)N3CCN(Cc4ccccc4)CC3)ccc2c1=O	none (no result: TDP-43 yeast inh, CCT modulator, Akt phos inh, Anesthetic bind, Mito fusion act)
COc1ccc(C=O)cc1COc1ccc2c(c1)OCO2	TDP-43 yeast inh 14.1µM (no result: Anesthetic bind)
CCC1(C)CC(=O)N(c2ccc(C(=O)O)c(O)c2)C1=O (centres undefined)	Akt phos inh -114%
CCc1c2c(nc3ccc(OC)cc13)-c1nc3ccccc3c(=O)n1C2	none (no result: aSyn yeast inh, TDP-43 yeast inh, CCT modulator, Akt phos inh, Mito fusion act)
COc1cc(/C=C/c2nc3ccccc3nc2/C=C/c2cc(OC)c(OC)c(OC)c2)cc(OC)c1OC	none (no result: TDP-43 yeast inh, CCT modulator, Akt phos inh, Anesthetic bind, Mito fusion act)
O=C(O)c1cccc(-n2cc(-c3cccc(C(F)(F)F)c3)cn2)c1	Mito fusion act 16µM
NNC(=O)c1ccc(Cn2cc(Br)cn2)o1	none
Cc1cc(Nc2ccc(C)c(C)c2)n2nc(C)nc2n1	none
